Reference: PubChem BioAssay (NCI)
About 79,000 compounds went through this panel and 15% of them were active in at least one assay; those are over-represented in the sample as a whole. Values without a mark were called inactive. Active and inactive are the calls of the source. No stated cut-off is given here; in the data, active means growth inhibition above about 70%; inactive means the rest.

experiment: NCI Yeast Anticancer Drug Screen. Data for the rad50 strain (AID 155);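 further: 0% = growth of vehicle-only cultures of the same strain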; conditions: S. cerevisiae rad50 strain growth inhibition; at 50.0 µM; active compounds read high
Outline: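 Readout: growth inhibition relative to vehicle-treated cultures. Compound exposure was carried out in a genetically defined yeast strain deficient in DNA damage repair.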

SMILES | growth inhibition
C=C1CCN(c2ccccc2)C1=O | 5.3%
Cc1ccc(OCC2OC(n3cnc4c(Cl)nc(Cl)nc43)CC2Oc2ccc(C)cc2)cc1 (centres undefined) | -20.4%
O=c1c2ccccc2nc(-c2ccccc2)n1/N=C/c1ccccc1[N+](=O)[O-] | 18.2%
CCC(C)C1(O)OC2CC3(C)OC(=CC3=O)/C(C)=C\C3OC(=O)C1(C)C32 (centres undefined) | 7.65%
COc1ccc2c(c1)N(C(C)=O)CN1C(=O)CCC21 (centres undefined) | -10.4%
COc1ccc2nc(NC(=O)/C(C#N)=C/c3ccccc3)sc2c1 | 5.9%
CC1=C(/C=C/C(C)=C/C=C/C(C)=C/C(=O)Nc2ccc(O)cc2)C(C)(C)CCC1 | -28.4%
COC(=O)c1nc(Br)cnc1N | 8.05%
COc1cc2c(cc1-c1coc3cc(O)ccc3c1=O)OCO2 | -12.6%
CC1CC2(OC2C)C(=O)OC2CCN(C)C/C=C(/COC(=O)C1(C)O)C2=O (centres undefined) | 2.3%
O=C(/C=C/c1ccccc1)Nc1ccccc1 | 12.9%
CC1=CC(=O)c2ccc(C)cc2C1=O | -8.9%
O=C1C=CC=C/C1=C1\N=C(c2ccccc2OCC(=O)c2ccc(Br)cc2)SS1 | 10.1%
CCOc1cc2c(cc1O)C=C[C@@H]1[C@@H]2CC[C@]2(C)[C@@H](O)CC[C@@H]12 | 33.8%
Cc1ccc2c(sc(-c3ccc4c(c3)sc(-c3ccc5c(c3)sc(-c3ccc(N(C)C)cc3)[n+]5C)[n+]4C)[n+]2C)c1S(=O)(=O)O (tested in a mixture with another compound) | 27.7%
COc1ccc(N=C(C)C(C)=Nc2ccc(OC)cc2)cc1 | -3%
COc1ccc2nc(N/N=C/c3ccc(C)s3)cc(C)c2c1 | 22.3%
O=C1c2cccnc2-c2nccc3ccnc1c23 | 75% (active)
CNC(=S)/C(=N\Nc1nc[nH]c1C(N)=O)C(N)=S | -3.7%
COc1cc(N(CCC#N)CCC#N)ccc1/C(N=Nc1ccc(Cl)cc1)=N/NC(=O)c1cc(Br)ccc1O | 7.6%
O=C(Nc1cccc(NC(=O)C(=O)C2CCC3=C(Sc4ccccc4N3)C2=O)n1)C(=O)C1CCC2=C(Sc3ccccc3N2)C1=O (centres undefined) | 2.5%
COC(=O)C(=O)C(C(=O)C(=O)Nc1ccccc1C(C)=O)c1nc2ccc(C(=O)c3ccccc3)cc2[nH]c1=O (centres undefined) | 25.9%
[O-]c1ccccc1/C=N/C(/N=C/c1ccccc1[O-])c1ccccc1O.[O-]c1ccccc1/C=N/C(/N=C/c1ccccc1[O-])c1ccccc1O.[Zr+4] | 0.55%
OCc1ccccn1 | -10.7%

experiment: NCI Yeast Anticancer Drug Screen. Data for the mec2-1 strain (AID 157); conditions: S. cerevisiae mec2-1 strain, at 50.0 µM, active compounds read high
Outline: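 Using mec2-1 yeast: add compound, measure growth, express inhibition versus vehicle-treated cultures.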

SMILES | growth inhibition
Cc1nc(-[n+]2nc(-c3ccccc3)nn2-c2ccccc2)sc1C | -15.2%
CC(=O)[C-](C(C)=O)c1ccccc1.CC(=O)[C-](C(C)=O)c1ccccc1.CC(=O)[C-](C(C)=O)c1ccccc1.[Cl-].[Zr+4] | 28.8%
O=C1NC(N/N=C\c2ccccc2)=N/C1=C/c1ccc(Cl)cc1 | 0.75%
CC1(C)Oc2ccc3c(=O)cc(-c4ccc(F)cc4)oc3c2C1C(=O)O (centres undefined) | -16.6%
C=C1C(=O)OC2/C=C(\CO)CC/C=C(\CO)CC(OC(=O)C(C)C)C12 (centres undefined) | -13.4%
N#CC(=S)Nc1ccc(F)cc1 | 26.1%
COC(=O)c1cnn2c1n[n+]([O-])c1ccccc12 | -36%
Cc1ccc(OC2CC(n3cnc4ncnc(Cl)c43)OC2Oc2ccc(C)cc2)cc1 (centres undefined) | 2.1%
c1ccc(-c2cccc3ccccc23)cc1 | 6.7%
O=C(O)c1cn(C2CC2)c2cc(N3CCNCC3)c(F)cc2c1=O | -6.4%
Cn1cnc2c(=O)[nH]c(=O)[nH]c21 | -10.9%
COc1c2c(c3c(c1OC)c(=O)c1ccccc1n3C)OCO2 | 10.8%
CCCCCCCCCC(O)CC(=O)c1c(O)cccc1O (centres undefined) | 77.2% (active)
O=S(=O)(O)c1cc(O)c2c(O)cc(S(=O)(=O)O)cc2c1 | -20.1%
CCOC(=O)C(=O)C(CCC(=O)c1ccc2ccccc2c1O)C(=O)OCC (centres undefined) | -1.65%
CCOC(=O)COc1cc(-c2ccccc2)nc2cc(F)ccc12 | 7.95%
C=C1CCN(c2ccccc2)C1=O | -2.6%
Cc1ccc(OCC2OC(n3cnc4c(Cl)nc(Cl)nc43)CC2Oc2ccc(C)cc2)cc1 (centres undefined) | -21.6%
O=c1c2ccccc2nc(-c2ccccc2)n1/N=C/c1ccccc1[N+](=O)[O-] | 1%
CCC(C)C1(O)OC2CC3(C)OC(=CC3=O)/C(C)=C\C3OC(=O)C1(C)C32 (centres undefined) | -31.2%

SMILES | growth inhibition
COc1ccc2c(c1)N(C(C)=O)CN1C(=O)CCC21 (centres undefined) | 1.25%
COc1ccc2nc(NC(=O)/C(C#N)=C/c3ccccc3)sc2c1 | -24.9%
CC1=C(/C=C/C(C)=C/C=C/C(C)=C/C(=O)Nc2ccc(O)cc2)C(C)(C)CCC1 | 1.05%
COC(=O)c1nc(Br)cnc1N | -8.4%
COc1cc2c(cc1-c1coc3cc(O)ccc3c1=O)OCO2 | -24.3%
CC1CC2(OC2C)C(=O)OC2CCN(C)C/C=C(/COC(=O)C1(C)O)C2=O (centres undefined) | 7.05%
O=C(/C=C/c1ccccc1)Nc1ccccc1 | -21%
CC1=CC(=O)c2ccc(C)cc2C1=O | -24.4%
O=C1C=CC=C/C1=C1\N=C(c2ccccc2OCC(=O)c2ccc(Br)cc2)SS1 | 18.1%
CCOc1cc2c(cc1O)C=C[C@@H]1[C@@H]2CC[C@]2(C)[C@@H](O)CC[C@@H]12 | 2.15%
Cc1ccc2c(sc(-c3ccc4c(c3)sc(-c3ccc5c(c3)sc(-c3ccc(N(C)C)cc3)[n+]5C)[n+]4C)[n+]2C)c1S(=O)(=O)O (tested in a mixture with another compound) | 22.3%
COc1ccc(N=C(C)C(C)=Nc2ccc(OC)cc2)cc1 | 3%
COc1ccc2nc(N/N=C/c3ccc(C)s3)cc(C)c2c1 | -1.75%
O=C1c2cccnc2-c2nccc3ccnc1c23 | 58.8%
CNC(=S)/C(=N\Nc1nc[nH]c1C(N)=O)C(N)=S | 7.85%
COc1cc(N(CCC#N)CCC#N)ccc1/C(N=Nc1ccc(Cl)cc1)=N/NC(=O)c1cc(Br)ccc1O | -7.45%
O=C(Nc1cccc(NC(=O)C(=O)C2CCC3=C(Sc4ccccc4N3)C2=O)n1)C(=O)C1CCC2=C(Sc3ccccc3N2)C1=O (centres undefined) | 13.8%
COC(=O)C(=O)C(C(=O)C(=O)Nc1ccccc1C(C)=O)c1nc2ccc(C(=O)c3ccccc3)cc2[nH]c1=O (centres undefined) | -6.6%
[O-]c1ccccc1/C=N/C(/N=C/c1ccccc1[O-])c1ccccc1O.[O-]c1ccccc1/C=N/C(/N=C/c1ccccc1[O-])c1ccccc1O.[Zr+4] | 6.4%
OCc1ccccn1 | 3.45%
